Reference: PubChem BioAssay (NCI)
Where “and” joins values, the source holds several entries; their conditions need not be identical. Identical values can stand only once. This is part of a sample that, as a whole, favours compounds with a hit. Of some 83,000 tested, about 20% had one in any assay.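 Values shown are percent growth following 48 h exposure of cells in 96-well plates to a single concentration of compound; below 10 was considered active.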 Calls of active or inactive are those of the source.

Legend:
Test in all cases: NCI-60 one-dose screen, 48 h (100 = growth as untreated, 0 = no growth, -100 = all killed)
Details in all cases: 10 µM unless noted
HCT-15 colon = system: HCT-15 colon
SNB-75 CNS = system: SNB-75 CNS
SNB-19 CNS = system: SNB-19 CNS
PC-3 prostate = system: PC-3 prostate
SK-MEL-5 melanoma = system: SK-MEL-5 melanoma
LOX IMVI melanoma = system: LOX IMVI melanoma
SK-MEL-28 melanoma = system: SK-MEL-28 melanoma
HT29 colon = system: HT29 colon
U251 CNS = system: U251 CNS
UACC-62 melanoma = system: UACC-62 melanoma

SMILES	growth (HCT-15 colon)	growth (SNB-75 CNS)	growth (SNB-19 CNS)	growth (PC-3 prostate)	growth (SK-MEL-5 melanoma)	growth (LOX IMVI melanoma)	growth (SK-MEL-28 melanoma)	growth (HT29 colon)	growth (U251 CNS)	growth (UACC-62 melanoma)
CCOC(=O)c1cc2c(n(C)c1=O)-c1cnn(-c3ccc(OC)cc3)c1CC2	89% (inactive)	90.5% (inactive)	96.6% (inactive)	98.5% (inactive)	98% (inactive)	93.9% (inactive)	96.6% (inactive)			
COc1ccc(/C=N/NC(=O)c2cnn3c2NC(c2ccccc2)C3)cc1OC1CCCC1 (configuration not stated)		84.3% (inactive)	87.7% (inactive)	79.1% (inactive)	78.8% (inactive)	85.2% (inactive)	108% (inactive)	90.6% (inactive)	83% (inactive)	83% (inactive)
O=C1NC(=O)C(CSc2ccccc2)(c2ccccc2)N1 (configuration not stated)	119% (inactive)	83.9% (inactive)	113% (inactive)	88.9% (inactive)		89.6% (inactive)	112% (inactive)		96.7% (inactive)	101% (inactive)
COc1ccc(Nc2nc(NCCNc3ccnc4cc(Cl)ccc34)nc(N3CCOCC3)n2)cc1		38.4% (inactive)	78% (inactive)	43.8% (inactive)	48.7% (inactive)	40.2% (inactive)	-80.7% (active)	4.28% (active)	48.2% (inactive)	74.2% (inactive)
CON=C1C[C@]2(C[C@@H]3C[C@@H](C/C=C(\C)C[C@@H](C)/C=C/C=C4\CO[C@@H]5[C@H](O)C(C)=C[C@@H](C(=O)O3)[C@]45O)O2)O[C@H](/C(C)=C/C(C)C)[C@H]1C		140% (inactive)	63.3% (inactive)	13.5% (inactive)	65.1% (inactive)	55.3% (inactive)	85.8% (inactive)	32.4% (inactive)	39.5% (inactive)	70.6% (inactive)
Clc1cccc(Cl)c1Nc1ccc2nnc(-c3ccncc3)n2n1		99.4% (inactive)	101% (inactive)	101% (inactive)	100% (inactive)	93.2% (inactive)	105% (inactive)		103% (inactive)	106% (inactive)
O=C1/C(=C/c2ccc(Oc3ccccc3)cc2)N=C(c2ccccc2)N1CCc1cccs1		63.2% (inactive)	89% (inactive)	62.1% (inactive)	95.2% (inactive)	62.1% (inactive)	94% (inactive)	35% (inactive)	93.9% (inactive)	72% (inactive)
Cc1nc2cc(Nc3nc(N4CCOCC4)nc(N4CCN(C)CC4)n3)ccc2n1Cc1ccccc1		71.2% (inactive)	106% (inactive)	96.7% (inactive)	97.5% (inactive)	97.2% (inactive)	106% (inactive)	109% (inactive)		
COc1ncc(F)c(OC)n1		89.1% (inactive)	111% (inactive)	92.2% (inactive)	97.5% (inactive)	102% (inactive)	107% (inactive)	104% (inactive)		106% (inactive)
CC(C)(C)[Si](C)(C)OC1[C@@H](COC(=O)NC(=O)CCl)O[C@@H](n2cnc3c(N)ncnc32)[C@H]1O[Si](C)(C)C(C)(C)C (some centres not stated)		101% (inactive)		-59.9% (active)	61.4% (inactive)	-94% (active)	71.8% (inactive)	32.3% (inactive)	53.2% (inactive)	75.2% (inactive)
O=C1NC(=S)NC1C(Cc1ccccc1)c1ccco1 (configuration not stated)										36.5% [100 µM] (inactive) and 57.6% [100 µM] (inactive)
COc1ccc(-c2nc3sc(C)cn3c2/C=C/C(=O)c2cc(OC)c(OC)c(OC)c2)cc1		55.8% (inactive)	75.6% (inactive)	19% (inactive)		48.8% (inactive)	41.4% (inactive)		47.1% (inactive)	36.7% (inactive)
Clc1ccc2c(N3CCN(c4ccnc(NC5CCCCC5)n4)CC3)ccnc2c1		65.6% (inactive)		36.7% (inactive)			36.8% (inactive)	3.22% (active)	40.4% (inactive)	
CC(C)(C)O/N=C/c1cc(NC(=S)c2ccsc2)ccc1Cl										-90.7% [100 µM] (active) and -85.1% [100 µM] (active)
CC1(C)N=C(N)N=C(N)N1c1cccc(OCCOc2cccc([N+](=O)[O-])c2)c1		51.8% (inactive)	53.9% (inactive)	17.8% (inactive)	70.5% (inactive)	20.1% (inactive)		15.4% (inactive)		39.6% (inactive)
O=C1C(Br)=C(c2ccccc2)C(=O)C(Br)=C1c1ccccc1		78% (inactive)	93.6% (inactive)	91.5% (inactive)		97.5% (inactive)	107% (inactive)	110% (inactive)		83.1% (inactive)
O=c1cc(-c2ccc(O)cc2)oc2cc(O[C@@H]3O[C@H](CO)[C@@H](O)[C@H](O)[C@H]3O)cc(O)c12										29.2% [100 µM] (inactive) and -80.1% [100 µM] (active)
COC(=O)c1ccc(CCc2cc(O)c(Br)cc2O)cc1										-96.8% [100 µM] (active) and -100% [100 µM] (active)
Nc1nc2c(s1)CCc1c-2c(Br)n(Cc2ccccc2)c1Br		89.5% (inactive)	105% (inactive)	89.1% (inactive)	89.3% (inactive)	86.1% (inactive)	100% (inactive)		91.6% (inactive)	78.3% (inactive)
Cc1cc[n+](CCc2ccccc2)cc1									97.2% (inactive)	
CCCCNNC(=O)c1ccc(Br)cc1		61.1% (inactive)	76.6% (inactive)	61.4% (inactive)		62.1% (inactive)	53.2% (inactive)	36.9% (inactive)	61.9% (inactive)	40.9% (inactive)

SMILES	growth (HCT-15 colon)	growth (SNB-75 CNS)	growth (SNB-19 CNS)	growth (PC-3 prostate)	growth (SK-MEL-5 melanoma)	growth (LOX IMVI melanoma)	growth (SK-MEL-28 melanoma)	growth (HT29 colon)	growth (U251 CNS)	growth (UACC-62 melanoma)
COC(=O)C(=O)C(C(=O)C(=O)Nc1ccccc1C(=O)OC)c1nc2ccc(C(=O)c3ccccc3)cc2[nH]c1=O (configuration not stated)										54.3% [100 µM] (inactive) and 12.8% [100 µM] (inactive)
CCOC(=O)CCC(NC(=O)c1ccc(OCc2nc3cc(C(F)(F)F)ccc3nc2-c2ccccc2)cc1)C(=O)OCC (configuration not stated)										49.5% [100 µM] (inactive) and 4.13% [100 µM] (active)
C1CCC([PH+](C2CCCCC2)C2CCCCC2[PH+](C2CCCCC2)C2CCCCC2)CC1.[Au].[CH-]1CCCCC1CC1CCCC[N-]1 (configuration not stated)		19.8% (inactive)								
O=c1[nH]c(-c2ccccn2)nc2sc3c(c12)CCCCCC3		64.8% (inactive)		41.1% (inactive)		29.7% (inactive)	40.1% (inactive)	49% (inactive)	22.5% (inactive)	45.6% (inactive)
Cc1ccc2nc(NC(=O)CSC(=S)N3CCN(Cc4ccccc4)CC3)sc2c1		-93.2% (active)	-22.2% (active)	-40.2% (active)	-96.4% (active)	-41.3% (active)	-60% (active)		-46.3% (active)	
CCOc1cc2c(cc1O)/C(=N\N)C[C@@H]1[C@@H]2CC[C@]2(C)[C@@H](O)CC[C@@H]12										17.1% [100 µM] (inactive) and -96.8% [100 µM] (active)
C=CCCCCCCCCC(=O)[O-].C=CCCCCCCCCC(=O)[O-].[Zn+2]			100% (inactive)							
COc1ccc(-n2ncc3c2ccc2cc(S(=O)(=O)c4ccccc4)c(=O)n(C)c23)cc1		49.6% (inactive)	92.7% (inactive)	86.7% (inactive)	95.9% (inactive)	86% (inactive)	91.2% (inactive)	81.2% (inactive)		87.8% (inactive)
N#Cc1c(SCc2ccccc2)nc(-c2ccccc2)[nH]c1=S										-44.7% [100 µM] (active) and 1.92% [100 µM] (active)
Oc1ccc2ccccc2c1C1NN=C(c2ccccc2)S1 (configuration not stated)			23.6% (inactive)	27.7% (inactive)	11.6% (inactive)	13.8% (inactive)	23% (inactive)	37.8% (inactive)	19.4% (inactive)	
COc1ccc(-c2c3c(N)c4c(nc3nc3c2c(C)nn3-c2ccccc2)CCCC4)cc1		78.6% (inactive)	103% (inactive)	64.9% (inactive)		92.6% (inactive)		21.1% (inactive)		92.9% (inactive)
Oc1ccccc1/C=N/Nc1nc2ccccc2s1		45.6% (inactive)	51.4% (inactive)	34.6% (inactive)	48.8% (inactive)	37.2% (inactive)	83.3% (inactive)	105% (inactive)	45.3% (inactive)	
Clc1ccc(Nc2ccnc(N3CCN(c4ccnc5cc(Cl)ccc45)CC3)n2)cc1		27.7% (inactive)	58.2% (inactive)	37.7% (inactive)			63.8% (inactive)		51.9% (inactive)	31.3% (inactive)
O=c1nc(NO)[nH]c(=O)n1Cc1ccc(F)cc1		86.1% (inactive)		94.1% (inactive)		101% (inactive)	102% (inactive)	105% (inactive)	98.6% (inactive)	108% (inactive)
CCN1CCN(C(=S)SCC(=O)Nc2nc3ccc(OC)cc3s2)CC1		94% (inactive)	93.1% (inactive)	82.9% (inactive)	94.6% (inactive)	91.3% (inactive)	106% (inactive)	102% (inactive)	102% (inactive)	
Cc1ccc(C(=O)O[C@H](C(=O)O)[C@H](OC(=O)c2ccc(C)cc2)C(=O)O)cc1			102% (inactive)							
CC(C)NCC(O)COc1ccc(CCOCC2CC2)cc1 (configuration not stated)		99.3% (inactive)	106% (inactive)	80% (inactive)	95% (inactive)		118% (inactive)	97.9% (inactive)	99.4% (inactive)	110% (inactive)
O=C(COc1ccc(/C=C2\CSc3ccccc3C2=O)cc1)c1ccc(Cl)cc1			92.3% (inactive)		116% (inactive)	95% (inactive)	124% (inactive)	121% (inactive)	104% (inactive)	83% (inactive)
COc1nc2c(cc1S(=O)(=O)c1ccccc1)CCc1c-2cnn1-c1ccccc1			89.3% (inactive)	50.3% (inactive)	86.6% (inactive)	90% (inactive)		54.7% (inactive)		69.4% (inactive)
COc1cc(/C=C2\C(=O)Nc3ccccc32)cc(OC)c1O			83.7% (inactive)	51.2% (inactive)	45.7% (inactive)	36.5% (inactive)	90.3% (inactive)	75.7% (inactive)	47% (inactive)	72.1% (inactive)
C=C(C)COC(=O)c1ccccc1C(=O)OCC1(C)CO1 (configuration not stated)		92.9% (inactive)	101% (inactive)	104% (inactive)	105% (inactive)	84.5% (inactive)	117% (inactive)	107% (inactive)	102% (inactive)	
